Data as given in PubChem BioAssay AID686978 (National Center for Advancing Translational Sciences (NCATS), 2013).
Where “and” joins values, the source holds several entries; their conditions need not be identical. Identical values can stand only once. About 64,000 (15%) of roughly 420,000 compounds were called active. About 27% were inconclusive and are not listed. Calls come from the whole dose curve; as a rule, active = well fitted inhibition curve with a large enough effect; inconclusive = small, poorly fitted or top-dose-only effect; inactive = flat fitted curve, though single readings scatter. A selection follows. Entries that show only a call come without a potency.

Test: qHTS for Inhibitors of human tyrosyl-DNA phosphodiesterase 1 (TDP1): qHTS in cells in absence of CPT; note: nearly all actives have a fitted effect of over 55% in size
Conditions: DT40 Tdp1-/- hTDP1 cells, no CPT, ATP luminescence, 48 h; activity change, negative = growth inhibition: at 46.2 µM (top of the series)
Procedure, shortened: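 Seeded 400 DT40-hTDP1 cells/well (vehicle DMSO, no 20 nM CPT); pinned compounds; ≥48 hr at 37 °C; CellTiter-Glo luminescence as viability measure.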
Potency is the fitted concentration of half-maximal effect.

SMILES | Potency
Cc1cc(Oc2ccccc2)nc(N2CCOCC2)n1 | inactive
COCCCNC(=O)CN1CCN(Cc2ccccc2Cl)C1=O | inactive
CC1(C(=O)O)CCC(C(=O)Nc2ccc(Cl)c(Cl)c2)C1(C)C (stereo unspecified) | inactive
COc1ccc(OC)c(NC(=O)c2ccc3c(c2)C(=O)N(c2ccc(OC(C)=O)cc2)C3=O)c1 | inactive
CCCn1c(NCc2ccc(N(CC)CC)cc2)nc2ccccc21 | 8.2 µM (active)
O=C(NCCCN1CCCC1=O)c1cccc(S(=O)(=O)NCc2ccccc2)c1 | inactive
Cc1nn2c(=O)cc(COC(=O)CNC(=O)c3ccc(F)cc3)nc2s1 | inactive
O=C(NCc1ccccc1)c1ccc(CNc2c(N3CCCC3)c(=O)c2=O)cc1 | inactive
COc1ccc2[nH]cc(CCNc3ncnc4ccc(-c5ccc(C(=O)N(C)C)cc5)cc34)c2c1 | 9.2 µM (active)
Cc1cccc(NC(=O)CSc2nnc(CCNC(=O)OC(C)(C)C)o2)c1C | inactive
CCOC(=O)c1cnc(-c2ccccc2)nc1Oc1ccc(C)cc1 | inactive
CCOC(=O)C1=C(COC(=O)[C@H](C)NS(=O)(=O)c2ccccc2F)NC(=O)NC1C (stereo partly specified) | inactive
CCOC(=O)Cc1csc(NC(=O)COc2ccc3c(C)cc(=O)oc3c2)n1 | inactive
CCOC(=O)CNC(=O)c1nn(-c2cccc(OC)c2)c(=O)c2ccccc12 | inactive
COc1ccc(-n2c(=O)c3ccccc3n(Cc3ccccc3Cl)c2=O)cc1 | inactive
Cc1ccc(C2NC(=S)NC3=C2N2CCC3CC2)cc1 (stereo unspecified) | inactive
O=C1CSC(c2ccc(Cl)cc2)N1 (stereo unspecified) | inactive
CCOCCCN(C)C1CCN(C(=O)c2oc3ccccc3c2NC(=O)Cc2cccc([N+](=O)[O-])c2)CC1 | inactive
S=C(NN=Cc1ccccn1)Nc1ccccn1 | 1.46 µM (active)
CC[C@]1(O)C[C@@H]2CN(CCc3c([nH]c4ccccc34)[C@@](C(=O)OC)(c3cc4c(cc3OC)N(C)[C@H]3[C@@](O)(C(=O)OC)[C@H](OC(C)=O)[C@]5(CC)C=CCN6CC[C@]43[C@@H]65)C2)C1 | 51.7 nM (active) and 59.6 nM (active) and 82 nM (active)
CC1CN(C(=S)Nc2ccc(Br)cc2Cl)CC(C)O1 (stereo unspecified) | inactive

SMILES | Potency
COc1ccc(C)cc1S(=O)(=O)Nc1cc2c3c(c1)CCC(=O)N3CCC2 | inactive
N=C1c2ccccc2-c2ccccc21 | inactive
COc1ccc(CNC(=O)Cn2nnc(-c3ccc(S(C)(=O)=O)cc3)n2)cc1 | inactive
CC(OC(=O)c1cc2ccccc2[nH]1)C(=O)N(C)c1ccccc1 (stereo unspecified) | inactive
C=CCNCCCCOc1ccccc1 | inactive
Cc1ccc(S(=O)(=O)N2CC[C@H]3[C@@H](C2)C(=O)C[C@@H](c2ccccc2)N3S(=O)(=O)c2ccc(C)cc2)cc1 | inactive
CCOC(=O)C1=C(CC)Nc2ccccc2N=C1N | inactive
Cc1cccc(C)c1NC(=O)CN1C(=O)C(C)Oc2ccccc21 (stereo unspecified) | inactive
C=CCn1c(SCc2nnc(-c3ccccc3)o2)nnc1C(O)c1ccccc1 (stereo unspecified) | inactive
C=CCNC(=O)/C(=C\c1cccc([N+](=O)[O-])c1)NC(=O)c1ccccc1 | inactive
Cc1cc(Br)ccc1NC(=O)c1sc2ncn(CC(=O)N3CCN(c4ccccn4)CC3)c(=O)c2c1C | inactive
O=C1CN(C(=O)c2ccccc2F)C(c2ccc(F)cc2)c2cc(F)ccc2N1 (stereo unspecified) | inactive
CSc1ncccc1C(=O)NCC(c1ccco1)N1CCCCC1 (stereo unspecified) | inactive
Nc1ccc(C(=O)Nc2ccccc2N)cc1 | 2.37 µM (active) and 3.26 µM (active)
O=S(=O)(c1ccc(Cl)cc1)c1nc(-c2ccco2)oc1N1CCCCC1 | 23.1 µM (active)
O=C(Nc1ccccc1-c1ccccc1)c1cccs1 | 23.1 µM (active)
Cc1ccc(C2c3[nH]c4ccccc4c3CCN2C(=O)c2cccc(C)c2)cc1 (stereo unspecified) | 18.4 µM (active)
Cc1cc(NS(=O)(=O)c2ccc(NC(=O)C(C)Oc3cccc(C)c3C)cc2)nc(C)n1 (stereo unspecified) | inactive
C/C(=N\Nc1ccccc1)c1cccs1 | inactive
COc1ccc(Cl)cc1NC(=O)CSc1nc2ccccc2c2nc(-c3ccccc3)nn12 | inactive
O=c1c(-c2ccc(F)cc2)nc2cnc(N3CCOCC3)nc2n1-c1ccccc1 | inactive

SMILES | Potency
Cc1nn2c(=O)cc(COC(=O)c3cccc(NC(=O)COc4ccccc4Cl)c3)nc2s1 | inactive
CC(Sc1nncn1C)C(=O)Nc1ccccc1-c1ccccc1 (stereo unspecified) | inactive
COc1ccc(-c2onc(C)c2C)cc1S(=O)(=O)NCC1CCN(Cc2cccc(F)c2)CC1 | 25.9 µM (active)
CC(C)n1c(-c2ccncc2)n[nH]c1=S | inactive
COc1ccc(COC(=O)N/N=C(\C)CC(=O)Nc2ccc(Cl)cc2)cc1 | inactive
Cc1ccc(CCCOC(=O)C[N+]2(C)CCCC2)cc1 | inactive
Cc1ccc(S(=O)(=O)NC2(C(F)(F)F)NC(=O)N(CCc3ccccc3)C2=O)cc1 (stereo unspecified) | inactive
O=C(NCCCN1CCOCC1)c1cc(-c2cccc(O)c2)on1 | inactive
COc1ccc(-c2nn(-c3ccccc3)cc2/C=N/Nc2ccccn2)cc1OC | 5.8 µM (active)
Cc1cccc(NC(=S)NCc2ccc3[nH]c4c(c3c2)CCCC4)c1 | 18.4 µM (active)
COc1cccc(NC(=O)C2CCCN(c3ncnc4c3nc3n4CCCCC3)C2)c1 (stereo unspecified) | 20.6 µM (active)
C#Cc1cc(N2CCN(C(=O)c3ccoc3)CC2)n2nc(-c3cccc(Cl)c3)cc2n1 | 5.8 µM (active)
O/N=C1\CC2(Cc3nonc31)OCCO2 | inactive
Cc1ccccc1OCC(=O)Nc1c(C(=O)Nc2ccccc2F)oc2ccccc12 | inactive
Cc1cc(C)cc(NC(=O)N2CCCCCCC2)c1 | inactive
CCc1cccc(NC(=O)c2cnc(N3CCOCC3)c3ccccc23)c1 | 11.6 µM (active)
CCn1cc(C(=O)NCC(=O)NC(C)(C)CO)c(=O)c2cc3c(cc21)OCO3 | inactive
CCCCn1c(=O)c2oc3ccccc3c2n(CC(=O)Nc2ccccc2OC)c1=O | inactive
O=C(c1cccs1)N1C[C@H](n2cc(C3CC3)nn2)[C@@H](O)C[C@@H]1c1ccccc1 | inactive
